# Compound activity: PubChem, University of Kansas High Throughput Screening Laboratory
# Pf apPOL inh: Pf-apPOL inhibitors, biochemical, fluorescence. 210,000 tested, 0.25% active. Recombinant Pf-apPOL, molecular beacon fluorescence, 1.5 h. AID 1794808, 2022. inhibition, % at 10 µM
# mHTT CaM bind: mutant huntingtin-calmodulin interaction inhibitors – biochemical, AlphaScreen, primary screen. P42858. AlphaScreen His-mHTT/GST-CaM binding, luminescence. inhibition, % at 15 µM. 190,000 tested, 3.6% active. AID 1671202, 2021
# Numbers stand for hits; - = inactive; . = no result shown; + = active, no number. This excerpt belongs to a sample that is enriched for hits. Rule as the data show it: active = inhibition above about 50%; inactive = the rest.
SMILES,Pf apPOL inh,mHTT CaM bind
Fc1ccc(N2COc3ccc(Cl)cc3C2)cc1,-,50.0
Cc1nc2ncccn2c1-c1csc(Nc2cccc([N+](=O)[O-])c2)n1,-,-
O=C(CCc1ccc2nc(-c3ccccc3)[nH]c2c1)N1CCCCC1,-,-
COc1ccccc1NC(=O)c1nn(C)cc1Br,61,-
COc1ccccc1C(=O)Nc1cccc(-c2nc3ncccc3o2)c1,-,58
CC1(c2ccccc2)CC(C)(C)N2C(=O)C(=O)c3cccc1c32 (centres undefined),-,80.0
C[C@@]12CCC=C[C@H]1[C@H](c1ccc(F)c(Br)c1)N(Cc1ccccc1)C2=O,-,100
O=C(c1ccc(F)c(Cl)c1)N1CCc2nc[nH]c2C1,-,-
COc1ccccc1C(=O)N1CCN(c2ccc([N+](=O)[O-])c(N3CCCCC3)c2)CC1,-,53
Cc1cc(OC(=O)C=Cc2ccc3c(c2)OCO3)c([N+](=O)[O-])c(=O)[nH]1,-,77
COc1ccc(-c2csc(Nc3cc(C)ccn3)n2)cc1OC,-,-
N#CC1=C(N)Oc2n[nH]c(-c3ccc4c(c3)OCO4)c2C1c1ccc2c(c1)OCO2 (centres undefined),-,-
O=C1N(Cc2ccccc2)c2ccccc2C1(Cc1ccccc1)c1ccccc1 (centres undefined),-,.
CCOc1cc(/C=C2/SC(NC(C)=O)=NC2=O)ccc1OCc1ccc(F)cc1,-,-
Cn1ncc(N2CCCC(C(=O)NCc3ccc(F)c(Cl)c3)C2)cc1=O (centres undefined),-,-
O=[N+]([O-])c1ccc(N2CCCCC2)nc1,-,-
Cc1ncc2c(n1)CCN(C(=O)Nc1cccc(Br)c1)C2,-,-
CCCn1c(C2CCN(C(=O)CCc3ccc(OC)cc3)C2)nc2cccnc21 (centres undefined),-,-
CCOc1ccc(NC(=O)c2cnccn2)cc1,-,-
C#CCSc1nc2c(c(=O)[nH]1)C1(CCCC1)Cc1ccccc1-2,-,-
CCCN1C(=O)Cc2ccccc2C1C(=O)NCc1ccc(C)cc1 (centres undefined),-,-
COc1cccc(NS(=O)(=O)c2ccc3[nH]c4c(c3c2)CCCCC4)c1,-,98
CCc1ccc(-n2c(CN3CCN(C(=O)NCc4ccco4)CC3)nc3cccnc32)cc1,-,-
O=C(N1CCN(c2cccc(Cl)c2)CC1)C1(c2ccccc2)CCOCC1,-,-
CCCC1CCC2(CCCN2CCOC(=O)Nc2cccc(Cl)c2)CC1 (centres undefined),-,95.4
SMILES,Pf apPOL inh,mHTT CaM bind
Cn1cc2c3c(cccc31)CN(C(=O)Nc1cccc(C(F)(F)F)c1)CC2,-,-
CC(CC(=O)NC1CCCCC1)S(=O)O (centres undefined),-,-
O=C1CCC(OCc2ccccc2)CCN1CC[C@@H](Sc1ccccc1)c1ccccc1 (some centres undefined),-,80
Cn1nc2nc(N3CCCC3)nc(-c3ccccc3F)c2c1N,-,-
Oc1ccccc1C1CC(c2cccs2)=NC(c2ccc(F)cc2)N1 (centres undefined),-,-
Cc1ccc(NC(=O)CCCn2nc(C)c([N+](=O)[O-])c2C)cc1C,-,-
CCN1c2cc(C)ccc2-n2cccc2C12CCN(C(=O)Nc1cccc(F)c1)CC2,-,71.9
CCc1nnc(SCC(=O)Nc2cccc(C(F)(F)F)c2)nc1CC,-,-
CC(=O)N(C1=C(N(C)C)C(=O)c2ccccc2C1=O)c1cccc(Cl)c1,-,-
CC(C)C(=O)N1CCc2ccc(NS(=O)(=O)Cc3ccc(Cl)cc3)cc2C1,93.7,-
Nc1ccc2nc(-c3cc(Cl)c(N)c(Cl)c3)[nH]c2c1,-,54
Cc1cc(-c2ccc(/C=C/[N+](=O)[O-])o2)c([N+](=O)[O-])cc1C,-,65
O=[N+]([O-])c1cccc(S(=O)(=O)N2CCCC2)c1,-,-
Cn1cccc1CN(C(=O)Cc1ccccc1Cl)C1CC1,-,-
CCN(CCCNC(=O)c1c(C)cc(=O)oc1C)c1cccc(C)c1,-,64.0
CC1(c2ccc(Cl)cc2)CC(C)(C)N(C(=O)c2cccnc2)c2ccccc21 (centres undefined),-,-
Cc1ccc(NC2OC(=O)c3ccccc32)cc1F (centres undefined),-,-
O=C1CCCC2=C1C(c1ccc3c(c1)OCO3)n1nc(-c3cccc(Cl)c3)nc1N2 (centres undefined),-,-
COCCCNC(=O)N1CCCC1c1ccc(Cl)cc1 (centres undefined),-,-
O=S(=O)(Nc1ccc(Br)cc1F)c1cccnc1,-,-
Cc1cc(C)nc(Nc2nc(C(=O)NCCn3nc(-c4ccco4)ccc3=O)cs2)n1,-,62
O=c1[nH]c2ccc(Cl)cc2c(-c2ccccc2)c1N1CCOCC1,-,.
CC1CCN(C(=O)c2ccc3c(c2)CC(=O)N3Cc2cccc(F)c2)CC1,-,56.6
Cc1ccc2ccccc2c1C[N+](C)(C)CC#Cc1ccccc1,.,77.4
COc1ccc(NC(=O)CN(c2cccc([N+](=O)[O-])c2)S(C)(=O)=O)cc1Cl,65,-
SMILES,Pf apPOL inh,mHTT CaM bind
COc1ccc(N=C2SC(C(=O)O)CC(=O)N2Cc2ccc(F)cc2)cc1 (centres undefined),-,-
Oc1c(Cl)cc(Cl)cc1CNc1ccc(F)c(F)c1,-,100
COc1cc(Cl)c(NC(=O)C2CCCN(c3nccc4sccc34)C2)c(OC)c1 (centres undefined),-,60
O=C(Cn1[nH]c2c(cnc3ccc(F)cc32)c1=O)Nc1ccc(Br)cc1,-,64
CC(C)(C)c1ccc(C2=NC(=O)C(CC(=O)O)S2)cc1 (centres undefined),-,.
NCCNC(=O)c1c(O)c2cccc3c2n(c1=O)CC3,-,-
O=C(Cc1ccccc1Cl)NCC1CCN(Cc2ccsc2)CC1,-,-
Cn1cnnc1SCC(=O)Nc1cccc(C(F)(F)F)c1,-,-
c1ccc(-c2n[nH]c(C3CCCN3Cc3ccco3)n2)cc1 (centres undefined),-,-
c1ccc(C2=NCCn3cccc32)cc1,-,-
COc1ccc(C2Nc3c(OC)cccc3C3C=CCC32)cc1[N+](=O)[O-] (centres undefined),-,66
[N-]=[N+]=N[C@@H](CCN1CC[C@H](OCc2ccccc2)CCC1=O)c1ccccc1,-,51
O=C1c2[nH]nc(-c3ccccc3)c2C(c2ccccc2[N+](=O)[O-])N1c1ccccc1 (centres undefined),-,59.0
COc1ccccc1-n1nnc(C(=O)Nc2ncc(Cc3ccccc3)s2)c1C,-,-
O[C@H]1C[C@H](c2ccccc2)N(Cc2cccs2)C[C@@H]1n1cc(C2CC2)nn1,-,74
COc1cccc(-c2nc(C3CCN(S(=O)(=O)c4ccc(Cl)cc4)CC3)no2)c1,-,-
Cc1cccc(NC(=O)CN2C(=O)C(c3ccc(F)cc3)=NC23CCCCCC3)c1,-,-
CN1CCN(C(=O)CSc2nc3c(c(C(F)(F)F)c2C#N)CCC3)CC1,.,62.2
CCOc1cc2c(c([N+](=O)[O-])c1)NC(c1ccccc1F)C1CC=CC21 (centres undefined),-,95
Cc1nc2ncccn2c1-c1csc(NCc2ccccc2)n1,-,-
